Screening data as filed in PubChem BioAssay.
MCF10A rerep = inducers of DNA re-replication in MCF 10A breast cells; actives 2.9% (n = 350,000); Potency, µM (highest dose often 46.1 µM), for the others: top-dose activity, positive = re-replication, usual class: activators; MCF 10A DNA re-replication, Hoechst nuclear intensity, 48 h; further: potency means the concentration at half of the fitted maximal effect; % of control where 0% means no effect; nearly all actives have a fitted effect of over 50% in size
KB-V1 MDR tox = KB-V1 MDR subline cytotoxicity. actives 3.4% (n = 400,000). AID 1347076. KB-V1 MDR cells viability, CellTiter-Glo, 72 h. Potency, µM (doses to about 46.1 µM), actives largely listed as cytotoxic; further: potency means the concentration at half of the fitted maximal effect; on the % scale 0 is the no-effect control and ±100 the full control effect; nearly all actives have a fitted effect of over 60% in size
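Compound-treated KB-V1 multidrug-resistant cells, 72 h, 37 degrees C; viability by CellTiter-Glo. Fitted qHTS curves give the values.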
KCNH2 3.1 block = blocks the human KCNH2 3.1 channel isoform. U2OS KCNH2 3.1, thallium flux FluxOr; hits give low values. activity change, % (tested at about 1.8 µM). actives 0.95% (n = 340,000);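 active means maximum activity change below -70%; inconclusive means maximum activity change from -70% to -50%; inactive means maximum activity change above -50%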;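 further: thallium influx rate constant from kinetic fluorescence after stimulation buffer; on the % scale 0 is the no-effect control and ±100 the full control effect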
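Steps: virus added to U2OS suspension (4 h, RT, dark); medium with 10% FBS added, cells plated, 37 C overnight; FluxOr/Red40 loading buffer 45 min RT; stimulation buffer, 2 min kinetic read; rate constant normalized.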
SW480 rereplic = DNA re-replication induction in SW480 cells | SW480 DNA re-replication, Hoechst DNA content imaging, 48 h | Potency, µM (series often up to 46.1 µM), for the others: at the highest dose re-replication activation, actives largely listed as activators | actives 1.8% (n = 340,000) | AID 624297; further: potency means the concentration at half of the fitted maximal effect; % of control where 0% means no effect; nearly all actives have a fitted effect of over 55% in size
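Image-based read-out: total Hoechst fluorescence of nuclei (405 nm excitation, 500-530 nm emission), with hits raising the fraction of high-intensity nuclei. SW480 colon cells incubated 48 hr with compounds at 37 C.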
KB-3-1 tox = kills parental KB-3-1 adenocarcinoma cells; AID 1347075; KB-3-1 viability, CellTiter-Glo ATP luminescence, 72 h; actives 1.4% (n = 400,000); Potency, µM (titrated, usually from 46.1 µM), hits mostly cytotoxic; further: potency means the concentration at half of the fitted maximal effect; on the % scale 0 is the no-effect control and ±100 the full control effect; nearly all actives have a fitted effect of over 60% in size
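Luminescent ATP read-out (CellTiter-Glo) measures survival of drug-naive KB-3-1 cells after 72 h compound exposure at 37 °C. Titration series was screened from lowest to highest concentration, with DMSO vehicle plates as background controls.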
KCNH2 WT inh = blocks the wildtype human KCNH2 potassium channel; Q12809; U2OS, BacMam KCNH2, thallium flux FluxOr; hits give low values; activity change, % at 1.84 µM; actives 0.37% (n = 340,000);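 active means maximum activity change below -70%; inconclusive means maximum activity change between -70% and -50%; inactive means maximum activity change above -50%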; further: on the % scale 0 is the no-effect control and ±100 the full control effect
Target sequence (Q12809 whole entry, looked up): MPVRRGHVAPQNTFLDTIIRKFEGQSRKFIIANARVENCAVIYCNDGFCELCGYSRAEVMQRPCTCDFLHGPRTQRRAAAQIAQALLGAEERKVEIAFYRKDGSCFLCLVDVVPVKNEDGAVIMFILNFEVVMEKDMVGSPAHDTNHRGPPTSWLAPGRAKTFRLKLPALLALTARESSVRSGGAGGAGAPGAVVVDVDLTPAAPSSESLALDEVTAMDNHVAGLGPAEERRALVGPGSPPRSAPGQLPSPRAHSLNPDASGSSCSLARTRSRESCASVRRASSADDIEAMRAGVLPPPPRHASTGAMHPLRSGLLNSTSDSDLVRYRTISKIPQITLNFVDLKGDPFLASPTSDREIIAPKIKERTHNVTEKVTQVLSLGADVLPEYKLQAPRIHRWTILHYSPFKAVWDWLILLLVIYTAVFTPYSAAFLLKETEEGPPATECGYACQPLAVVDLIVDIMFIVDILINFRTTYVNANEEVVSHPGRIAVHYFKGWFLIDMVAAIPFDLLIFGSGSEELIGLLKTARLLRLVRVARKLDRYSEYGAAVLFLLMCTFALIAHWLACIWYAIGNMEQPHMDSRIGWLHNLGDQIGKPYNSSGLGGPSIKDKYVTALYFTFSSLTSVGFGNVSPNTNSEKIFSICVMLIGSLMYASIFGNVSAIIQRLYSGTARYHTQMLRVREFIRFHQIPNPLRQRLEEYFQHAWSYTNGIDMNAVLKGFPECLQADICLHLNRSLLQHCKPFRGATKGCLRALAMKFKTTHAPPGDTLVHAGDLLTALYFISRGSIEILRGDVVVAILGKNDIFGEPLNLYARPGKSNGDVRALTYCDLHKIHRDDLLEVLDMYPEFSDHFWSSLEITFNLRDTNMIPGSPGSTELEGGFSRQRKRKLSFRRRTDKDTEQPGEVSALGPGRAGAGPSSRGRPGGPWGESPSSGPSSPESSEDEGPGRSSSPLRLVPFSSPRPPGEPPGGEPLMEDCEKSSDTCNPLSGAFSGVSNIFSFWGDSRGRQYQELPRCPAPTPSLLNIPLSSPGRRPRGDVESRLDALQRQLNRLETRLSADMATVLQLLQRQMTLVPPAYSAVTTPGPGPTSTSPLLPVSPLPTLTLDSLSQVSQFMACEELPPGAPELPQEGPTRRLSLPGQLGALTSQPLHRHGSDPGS
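U2OS cells transduced with wild-type KCNH2 virus are loaded with FluxOr dye for 45 min, and thallium flux is measured in kinetic reads before and after stimulation buffer. Rate constants are normalized to DMSO controls.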
* hit, by the source's call; i = inactive; ? = inconclusive; · = no result given; ! = a repeat was not active. Hits are enriched below; roughly 7.6% of the tested compounds scored in any of these assays. Unless noted, the call rests on the fitted dose curve; in most records, active means well fitted curve in the direction sought with a large enough effect; inconclusive means small, poorly fitted or top-dose-only effect, or another doubt; inactive means no such curve, though single readings can be large; an effect the other way counts as inactive or inconclusive.

SMILES	MCF10A rerep	KB-V1 MDR tox	KCNH2 3.1 block	SW480 rereplic	KB-3-1 tox	KCNH2 WT inh
C/C(=N\NC(=O)CCCNc1ccc(C)cc1)c1ccccn1	?	6.5µM*	2	?	i	3
COc1ccc(C(=O)NN(C)c2nc(C(F)(F)F)nc3ccccc23)cc1	0.033µM*	0.73µM*	-3	?	0.82µM*	i
COc1cc(/C=C(\C#N)C(=O)Nc2cccc(C(=O)O)c2)ccc1OCc1ccc(Cl)cc1	1%	i	-12	9%	i	-92*
CC1(c2ccccc2)CC(C)(C)n2c(O)c(C3=NC(=S)NC3=O)c3cccc1c32 (configuration not stated)	8%	12µM*	18	16%	?	22
Oc1ccc(/C=N/Nc2ccnc3cc(Cl)ccc23)cc1O	23%	i	-13	16µM*	i	17
COc1ccc(NC(=O)C2Cc3cccc(OC)c3O/C2=N\O)cc1 (configuration not stated)	-12%	i	-23	12%	?	1
CCOC(=O)c1cnc(Nc2nc3ccccc3o2)nc1CSc1ncccn1	10%	i	-27	-3%	i	-3
COc1ccc(-c2cc(C(=O)OCC(=O)N3CCOCC3)c3ccccc3n2)cc1	16µM*	?	-14	20%	i	0
CCC(=O)c1cccc(-c2ccccc2)c1CC	21%	i	7	-2%	i	1
O=C(NCc1ccccn1)c1ccccc1OCc1ccc(F)cc1	17%	?	-101*	0%	i	0
O=C(Nc1ccc(O)cc1)c1cc2n(n1)C(C(F)(F)F)CC(c1ccco1)N2 (configuration not stated)	?	?	20	?	10µM*	-4
COc1cc(C(=O)NC2CCN(Cc3ccccc3)CC2)cc(Cl)c1OC	8%	i	-90*	-4%	i	17
Cc1ccc(CNC(C)c2ccccc2)s1 (configuration not stated)	·	i	·	·	i	·
CN(C)Cc1c(C(=O)N/N=C/c2ccc(OCc3ccc(F)cc3)cc2)nnn1-c1nonc1N	7%	i	-76*	-14%	i	-38
CC[C@]12c3[nH]c4ccc(OC)cc4c3CCN1C(=O)C(CC(=O)NCCCOC)C[C@@H]2C(=O)N1CCN(C(=O)C2CC2)CC1 (some centres not stated)	?	i	-11	9%	i	-9
Cc1ccc(OCC(=O)N2CCC3(CC2)CC(=O)c2ccccc2O3)cc1	18%	i	-29	-160%	i	17
O=C(CN1C(=O)CCC1=O)Nc1nc(-c2ccc(Cl)s2)cs1	21µM*!	i	2	6%	i	-17
CCN1CCN(Cc2ccc(NC(=O)c3cc(NC(=O)c4cncc(-c5cccs5)c4)cc(OC)c3)cc2C(F)(F)F)CC1	23µM*	18µM*!	0	?	?	-35
CCCCN1C=CC(=C2C(=O)c3ccccc3C2=O)C=C1	-4%	?	·	-5%	i	6
Cc1ccc(C)c(N2CCN(C(=O)c3ccc4nc(-c5ccco5)c(-c5ccco5)nc4c3)CC2)c1	?	?	4	18µM*	18µM*	-17
Cc1ccccc1Nc1nc(N)nc(CSc2nc3ccccc3s2)n1	23%	16µM*	-17	-4%	i	-21
Cc1cc(C)nc(/N=C(\N)N2CCc3ccccc32)n1	0%	?	-4	-6%	i	0
O=c1[nH]c2cc3c(cc2cc1C(c1nnnn1C1CCCC1)N1CCCc2ccccc21)OCCO3 (configuration not stated)	3%	i	-7	0%	i	2
COC(=O)c1ccc2c(=O)n(Cc3ccco3)c(SCC(=O)Nc3ccc(C)c(Cl)c3)nc2c1	?	i	-75*	?	?	-18
O=C1CCC2=C1C(c1ccccc1Cl)N=C(Nc1nc3ccccc3o1)N2 (configuration not stated)	·	i	·	·	i	·
SMILES	MCF10A rerep	KB-V1 MDR tox	KCNH2 3.1 block	SW480 rereplic	KB-3-1 tox	KCNH2 WT inh
COc1ccccc1C(=O)Nc1ccc(S(=O)(=O)N2CCCC2)cc1	2%	18µM*	16	-1%	i	0
CCOc1ccc(CCNC(=O)CN2C(=O)COc3ccc(S(=O)(=O)N(CC)CC)cc32)cc1	·	i	·	·	i	·
CNC(=S)N1CCN(S(=O)(=O)c2ccc3ccccc3c2)CC1	16%	?	-14	-15%	i	8
N#Cc1cccc(OC(=O)C2CCN(C(=O)c3ccc(F)cc3)CC2)c1	·	i	-6	·	i	0
CCOC(=O)CN1N=C(/C=C/c2ccc(OCC)cc2)CCC1=O	-1%	?	-8	2%	i	i
Cc1ccc2cccc(Oc3ccc([N+](=O)[O-])cc3[N+](=O)[O-])c2n1	6%	?	-38	-2%	i	-8
O=c1c2ccccc2nc(/C=C/c2cccnc2)n1CCc1ccccc1	29µM*	?	-2	-21%	i	-2
Clc1ccc(-c2nnnn2-c2ccc(Cl)cc2)cc1	8%	i	-33	-11%	?	-2
Oc1cc2c(cc1O)[C@@H](c1ccccc1)CNCC2	18µM*	i	-8	19%	i	17
COc1ccc(CNC(=O)COc2ccc(S(=O)(=O)N3CCCCC3)cc2Cl)cc1	?	?	4	-4%	?	26
CCOc1cc(/C=C/c2ccc3cccc([N+](=O)[O-])c3n2)ccc1OCC(=O)N(C)C	28%	18µM*	11	?	?	-17
CC1/C(=N/O)C(CN(C)C)C2CC1C2(C)C (configuration not stated)	5%	i	12	-6%	i	-291*
COc1ccc(S(=O)(=O)N2CCCC(C(=O)NC3CC3)C2)cc1OC (configuration not stated)	-11%	i	11	?	i	2
Cc1cc(C)nc(NS(=O)(=O)c2ccc(NS(=O)(=O)c3ccsc3)cc2)n1	3%	i	-89*	-2%	i	3
O=S(=O)(c1cc(Cl)c(Cl)cc1Cl)N1CCN2CCCC2C1 (configuration not stated)	-9%	i	12	0.37µM*	i	-6
COc1cccc(C(C(=O)NC2CCCC2)N(C(=O)c2ccco2)c2ccccc2)c1OC (configuration not stated)	11%	?	10	11%	i	-3
